In the supplement of paper PMC6522484:
± gives the standard deviation of the averaged measurements.

Key:
[1] = system: DLD1; experiment: cell viability (CellTiter-Glo) relative to plate median (fraction of plate median); higher = more viable cells; conditions: 5 µM; treatment time 24 h; reporter: 7TFP
Method in brief: (§1)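 Luminescence, normalised well by well to the plate median, is tabulated as a mean of independent replicates. There were two replicates, run on colorectal cancer lines stably transduced with lentiviral TCF/Wnt firefly luciferase reporters and dosed with library compounds at a final 5 µM for 24 h. Readouts were firefly luciferase or CellTiterGlo on parallel plates.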

[2] = system: HCT116; experiment: as above; conditions: 5 µM; treatment time 24 h; reporter: TCF4/Wnt
Method in brief: as §1

[3] = system: SW480; experiment: as above; conditions: 5 µM; treatment time 24 h; reporter: 7TFP
Method in brief: as §1

[4] = system: DLD1; experiment: TCF/Wnt firefly luciferase reporter signal relative to plate median (fraction of plate median); higher = higher Wnt reporter signal; conditions: 5 µM; treatment time 24 h; reporter: 7TFP
Method in brief: as §1

[5] = system: SW480; experiment: as above; conditions: 5 µM; treatment time 24 h; reporter: 7TFP
Method in brief: as §1

| SMILES | cell viability [1] | cell viability [2] | cell viability [3] | TCF/Wnt firefly luciferase reporter signal [4] | TCF/Wnt firefly luciferase reporter signal [5] |
| --- | --- | --- | --- | --- | --- |
| CCc1cnn2c(NCc3ccc[n+]([O-])c3)cc(N3CCCC[C@H]3CCO)nc12 [Dinaciclib] | 0.99 ± 0.042 | 0.779 ± 0.069 | 1.32 ± 0.12 | 0.57 ± 0.12 | 0.789 ± 0.035 |
| CCCCC(=O)O[C@]1(C(=O)CO)CC[C@H]2[C@@H]3CCC4=CC(=O)CC[C@]4(C)[C@H]3[C@@H](O)C[C@@]21C | 0.981 ± 0.084 | 1.02 ± 0.11 | 0.96 ± 0.013 | 1.02 ± 0.11 | 0.997 ± 0.061 |
| Clc1cccc(Cl)c1NC1=NCCN1 | 0.987 ± 0.033 | 0.925 ± 0.16 | 0.988 ± 0.013 | 1.065 ± 0.0071 | 1.01 ± 0.11 |
| CCCCC1C(=O)N(c2ccccc2)N(c2ccccc2)C1=O | 1.02 ± 0.063 | 0.987 ± 0.12 | 1.035 ± 0.0071 | 1.14 ± 0.085 | 1.01 ± 0.024 |
| CN[C@@H]1[C@H](O)[C@H](NC)[C@H]2O[C@@]3(O)C(=O)C[C@@H](C)O[C@H]3O[C@@H]2[C@H]1O | 1.04 ± 0.08 | 1.004 ± 0.0085 | 0.978 ± 0.025 | 1.24 ± 0.18 | 1.09 ± 0.13 |
| OCC(S)CS (stereo not given) | 0.884 ± 0.063 | 0.956 ± 0.018 | 0.944 ± 0.032 | 0.921 ± 0.057 | 0.936 ± 0.066 |
| CCCCCCCCCCCCCCCC(=O)OC[C@@H](NC(=O)C(Cl)Cl)[C@H](O)c1ccc([N+](=O)[O-])cc1 | 0.96 ± 0.0042 | 0.996 ± 0.02 | 1.01 | 0.971 ± 0.028 | 1.02 ± 0.052 |
| CCCCN(CCCC)CCCOC(=O)c1ccc(N)cc1 | 0.877 ± 0.033 | 0.92 ± 0.13 | 0.954 ± 0.053 | 1.11 ± 0.014 | 0.993 ± 0.011 |
| COc1c(CC(=O)c2cc3c(cc2O)OC(C)(C)C(O)C3)ccc2c1C=CC(C)(C)O2 (stereo not given) | 1.02 ± 0.03 | 1.02 ± 0.035 | 0.911 ± 0.021 | 0.941 ± 0.039 | 0.929 ± 0.08 |
| O=c1cc(-c2ccccc2)oc2c(O)c(O)ccc12 | 1.11 ± 0.11 | 0.969 ± 0.039 | 0.98 ± 0.015 | 1.13 ± 0.071 | 1.11 ± 0.057 |
| COC(=O)/C=C/C(C)=C\C=C\C(C)=C\C=C\C=C(C)\C=C\C=C(C)\C=C\C(=O)O | 1.05 ± 0.057 | 1.05 ± 0.028 | 0.968 ± 0.046 | 0.981 ± 0.042 | 0.997 ± 0.047 |
| c1ccc(-c2ccc(C(c3ccccc3)n3ccnc3)cc2)cc1 (stereo not given) | 1.03 ± 0.035 | 1.01 ± 0.026 | 0.965 ± 0.011 | 0.938 ± 0.016 | 0.923 ± 0.033 |
| O=C(N[C@H](CO)[C@H](O)c1ccc([N+](=O)[O-])cc1)C(Cl)Cl | 0.939 ± 0.013 | 0.918 ± 0.14 | 1.04 ± 0.042 | 1.09 ± 0.085 | 1 ± 0.013 |
| COC(=O)CC[C@@H](C)[C@H]1CC[C@H]2[C@@H]3[C@H](O)C[C@@H]4C[C@H](O)CC[C@]4(C)[C@H]3C[C@H](O)[C@]12C | 0.98 ± 0.0099 | 1.06 | 1.005 ± 0.0071 | 1.21 ± 0.014 | 1.09 ± 0.092 |
| O=C(O)[C@]1(O)C[C@@H](O)[C@@H](O)[C@H](O)C1 | 0.982 ± 0.04 | 1.05 ± 0.16 | 0.934 ± 0.033 | 1.08 ± 0.16 | 0.923 ± 0.17 |
| CN(C(=O)CN(CCO)CC(=O)N(C)C(C)(C)Cc1ccccc1)C(C)(C)Cc1ccccc1 | 1.01 ± 0.022 | 1.04 ± 0.11 | 1.11 | 1.15 ± 0.05 | 1.025 ± 0.0071 |
| NCCc1c[nH]cn1 | 1.06 ± 0.028 | 1.02 ± 0.021 | 1.04 ± 0.062 | 1.12 | 1.06 ± 0.014 |
| CC(=O)OC1CC[C@@]2(C)C(CC[C@H]3[C@@H]4CC=C(C(C)=O)[C@@]4(C)C(=O)C[C@@H]32)C1 (stereo not given in full) | 1 ± 0.012 | 1.05 ± 0.081 | 1.04 ± 0.072 | 1.08 ± 0.014 | 1.06 ± 0.05 |
| CNS(=O)(=O)Cc1ccc2[nH]cc(CCN(C)C)c2c1 | 1.08 ± 0.099 | 1.07 ± 0.05 | 0.9885 ± 0.0078 | 1.07 ± 0.099 | 1.07 ± 0.028 |
| C[C@H](CCC(=O)O)[C@H]1CC[C@H]2[C@@H]3[C@@H](O)C[C@@H]4C[C@H](O)CC[C@]4(C)[C@H]3CC[C@]12C | 0.966 ± 0.029 | 1.01 ± 0.025 | 0.958 ± 0.028 | 0.89 ± 0.061 | 1.02 ± 0.09 |
| O=c1cc(-c2ccc(O)cc2)oc2cc(O[C@@H]3O[C@H](CO)[C@@H](O)[C@H](O)[C@H]3O)cc(O)c12 | 0.924 ± 0.044 | 1.06 ± 0.093 | 1 ± 0.038 | 1.02 ± 0.059 | 1.07 ± 0.078 |
| CN1CC(=O)NC1=N | 1.02 ± 0.04 | 0.943 ± 0.021 | 1.02 ± 0.021 | 0.979 ± 0.059 | 0.935 ± 0.13 |
| CC[C@@H](CO)NCCN[C@@H](CC)CO | 0.963 ± 0.12 | 1.03 ± 0.021 | 1.02 ± 0.059 | 1.2 ± 0.05 | 1.19 ± 0.035 |
| COc1ccc2c(c1)[C@@]1(C)CC[C@@H](O)C[C@@H]1CC2 [12-METHOXY-4,4-BISNOR-5alpha-8,11,13-PODOCARPATRIEN-3-OL] | 1.02 ± 0.014 | 1.1 ± 0.13 | 0.984 ± 0.037 | 1.03 ± 0.11 | 0.937 ± 0.021 |
| C[C@@H]1NC(=O)[C@H](Cc2ccccc2)NC1=O [cyclo(alanylphenylalanyl)] | 1 ± 0.053 | 0.997 ± 0.17 | 0.96 ± 0.025 | 0.987 ± 0.12 | 1.04 ± 0.014 |
| CC1=C(CC(=O)O)c2cc(F)ccc2/C1=C\c1ccc([S+](C)[O-])cc1 (stereo not given) | 0.941 ± 0.028 | 0.901 ± 0.018 | 0.949 ± 0.1 | 1.03 ± 0.23 | 1.03 ± 0.12 |
| CC(=O)Oc1cccc(O)c1 | 1.01 ± 0.095 | 1.06 ± 0.042 | 1.07 ± 0.021 | 0.952 ± 0.097 | 1.05 ± 0.028 |
| NC(=O)NC1NC(=O)NC1=O (stereo not given) | 1.03 ± 0.014 | 1.09 ± 0.057 | 1.01 ± 0.03 | 1.02 ± 0.15 | 1.055 ± 0.0071 |
| CCCSc1ccc2[nH]c(NC(=O)OC)nc2c1 | 0.966 ± 0.039 | 0.893 ± 0.17 | 0.986 ± 0.016 | 1.1 ± 0.028 | 1.04 ± 0.1 |
| CN(C)[C@@H]1C(O)=C(C(N)=O)C(=O)[C@@]2(O)C(O)=C3C(=O)c4c(O)cccc4[C@@](C)(O)[C@H]3C[C@@H]12 | 0.988 ± 0.074 | 1.04 ± 0.093 | 1 ± 0.024 | 0.911 ± 0.11 | 0.839 ± 0.031 |
